Screening data as filed in PubChem BioAssay.
Neddyl block = cullin neddylation inhibition | inhibition, % at 25 µM | TR-FRET cullin neddylation, biochemical | 360,000 compounds, 0.58% hits | P61081+Q13564 | AID 651699; in the data active = inhibition above about 36%
HGIII-sPLA2 inh = Inhibits HGIII-sPLA2 liposome hydrolysis, primary screen. Q9NZ20. QFRET BODIPY PC-A2 liposome hydrolysis, fluorescence. inhibition, % at 12.2 µM. 370,000 compounds, 0.56% hits. AID 743126;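 active = inhibition above mean plus 3 SD of compounds lying within the high and low control bounds, cut at about 19% in these data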
ARNT TACC3 PPI = ARNT/TACC3 interaction disruption. AlphaScreen His-ARNT PAS-B/GST-TACC3 binding, luminescence; TACC3 fragment carries E629A point mutation. inhibition, % at 9.99 µM. 390,000 compounds, 0.66% hits;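 active = mean inhibition of replicates at least 50% and at least half of replicates each reaching 50%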
DAGLB inhibitor = diacylglycerol lipase beta (human) inhibition; Q8NCG7; 340,000 compounds, 0.059% hits; inhibition, % at 5.17 µM; HEK293T DAGLB membrane lysate, EnzChek fluorogenic substrate; in the data active = inhibition above about 34%
NadD inh = blocks S. aureus nicotinate mononucleotide adenylyltransferase. purified NadD enzyme, colorimetric absorbance read-out. inhibition, % at 20 µM. 360,000 compounds, 0.78% hits; in the data active = inhibition above about 26%
ARNT Alpha ctr = interferes with AlphaScreen signal, flagging false ARNT-TACC3 hits; shares compounds with ARNT TACC3 PPI; AID 651705; 1,200 compounds, 50% hits; His-ARNT PASB-GST AlphaScreen artifact counter-screen, luminescence; AC50, µM (doses to about 68 µM);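 active = every separate test run was called active for a drop in luminescence, with AC50 within twice the top valid dose, actives reach about 71 µM in these data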
Hits are given with their value; n = inactive; x = no result given; + = active, no number. Compounds with a hit are over-represented: about 2% of the library has one in this group of screens.

SMILES	Neddyl block	HGIII-sPLA2 inh	ARNT TACC3 PPI	DAGLB inhibitor	NadD inh	ARNT Alpha ctr
COc1ccc(C2C(C#N)=C(N)Oc3n[nH]c(-c4ccccn4)c32)c(OC)c1OC (configuration not stated)	n	n	60.1	n	n	n
CN(C)C(=O)C[C@@H]1C[C@@H]2c3cc(NC(=O)Nc4ccccc4)ccc3O[C@@H]2[C@@H](CO)O1	x	x	n	x	x	x
CCCCCOc1ccc(NC(=O)CSc2cccc3cccnc23)cc1	x	n	58	n	n	63µM
CO[C@@H]1CN(C)C(=O)c2cc(NC(=O)c3ccccc3)ccc2OC[C@@H](C)N(C(=O)C2CC2)C[C@H]1C	x	x	12.1	x	x	n
CC(C)NC(=O)Nc1ccc2c(c1)CC(=O)N([C@H](C)CO)C[C@H](C)[C@H](CN(C)S(=O)(=O)c1cccs1)O2	x	x	107.7	x	x	n
C[C@H]1CN([C@@H](C)CO)C(=O)c2cc(NS(=O)(=O)c3ccccc3)ccc2O[C@@H]1CN(C)S(=O)(=O)c1ccccc1	x	x	n	x	x	x
Cc1ccccc1Nc1nc(N)nc(CN(C)Cc2ccccc2Cl)n1	n	n	57.3	n	n	n
c1ccc(-c2nccc(-c3ccco3)n2)nc1	n	n	59.2	n	n	56.5µM
COc1ccc(/C(C)=N\NC(=O)CSc2nnc(C)s2)cc1	n	n	38.6	n	n	n
c1ccc(N=Nc2ccc3cccccc2-3)cc1	n	n	56.8	n	n	3.21µM
Cc1cccc(S(=O)(=O)N[C@H]2CC[C@H](CCn3cc(-c4ccccn4)nn3)O[C@H]2CO)c1	x	x	90	x	x	57µM
O=C(C[C@H]1C[C@H]2c3cc(NC(=O)NC4CCCCC4)ccc3O[C@H]2[C@H](CO)O1)NCc1ccccc1	x	x	+	x	x	n
COc1ccc(COCC23N=C4SCCCN4[C@H](c4ccccc4O2)[C@H]3COC(=O)c2ccccc2)cc1	x	x	n	x	x	x
CCC(=O)N1C[C@H]2[C@@H](c3ccccc31)[C@H](CO)N2Cc1ccccc1Cl	x	x	n	x	x	x
C[n+]1c(/C=C/c2ccc3c(c2)OCO3)ccc2ccccc21	n	n	n	n	n	x
COc1ccc(-c2cc(C(F)(F)F)nc(N3CCCCCC3)n2)cc1	n	n	n	n	n	x
COc1cc(Cc2nccc3cc(OC)c(OC)cc23)c(S(=O)(=O)O)cc1OC	n	n	+	n	n	n
O=c1[nH]c2ccccc2nc1-c1ccc(Cl)cc1	n	n	n	n	n	x
O=S(=O)(N[C@@H]1CC[C@@H](CCn2cc(-c3ccccn3)nn2)O[C@@H]1CO)c1cccc(F)c1	x	x	94	x	x	47µM
Cc1cnc(NC(=O)CSc2nnc3ncccn23)s1	n	n	n	n	n	x
CCc1cc2c(=O)[nH]c(N3CCCC3)nc2s1	n	n	n	n	n	x
C[C@H](CO)N1C[C@H](C)[C@H](CN(C)C(=O)NC2CCCCC2)Oc2ccc(NS(=O)(=O)c3cccs3)cc2CC1=O	x	x	59.1	x	x	n
O=C(COC(=O)c1ccc(O)cc1O)Nc1nnc(-c2ccccc2)o1	n	n	60.4	n	n	47µM
CN1/C(=N\O)c2cccc3cccc1c23	n	n	51.8	n	n	n
COCCNC(=O)C(c1ccc(C)o1)N(C(=O)c1snc(C(N)=O)c1N)c1ccc(C)c(C)c1 (configuration not stated)	n	n	n	n	n	x
SMILES	Neddyl block	HGIII-sPLA2 inh	ARNT TACC3 PPI	DAGLB inhibitor	NadD inh	ARNT Alpha ctr
COc1ccc(N(C(=O)c2snc(C(N)=O)c2N)C(C(=O)NCc2ccccc2)c2ccc(O)cc2)cc1OC (configuration not stated)	n	n	n	n	n	x
Nc1c(Cl)ncnc1N/N=C/c1ccccn1	x	n	x	x	x	x
O=C(C[C@H]1C=C[C@@H](NC(=O)Nc2ccc3c(c2)OCO3)[C@H](CO)O1)NCc1ccc(Cl)cc1	x	x	24	x	x	n
C/C(=N\NC(=O)c1ccncc1)C12CC3CC(CC(C3)C1)C2	n	n	50.9	n	n	n
O=C(c1cc(-c2ccccc2)on1)N1CCC(N2CCOCC2)CC1	x	x	x	x	x	n
CCOC(=O)CC(NC(=O)Cc1ccc(F)cc1)c1ccccc1Cl (configuration not stated)	n	n	22	n	n	n
Cc1ccc(S(=O)(=O)N(C)C[C@H]2OCCCC[C@H](C)Oc3ccc(NC(=O)NC4CCCCC4)cc3C(=O)N([C@H](C)CO)C[C@H]2C)cc1	x	x	n	x	x	x
CCC(=O)Nc1ccc2c(c1)OC[C@H](C)N(C(=O)CC1CC1)C[C@H](C)[C@@H](OC)CN(C)C2=O	x	x	n	x	x	x
C[C@H](CO)N1C[C@H](C)[C@@H](CN(C)Cc2ccccn2)Oc2ncc(C#CC3(O)CCCC3)cc2C1=O	x	x	19.0	x	x	n
O=C(C[C@H]1C[C@H]2c3cc(NC(=O)c4cccnc4)ccc3O[C@H]2[C@@H](CO)O1)NCCN1CCCCC1	x	x	n	x	x	x
O=C(O)CCNc1cc(N2CCN(C(=O)c3ccco3)CC2)c2noc3c2c1C(=O)c1ccccc1-3	n	n	52.7	n	n	19.1µM
CCOc1ccc(C2=Nn3c(nnc3-c3ccccn3)SC2)cc1	n	n	63	n	n	n
Cc1ccc(C(=O)N2CC(=O)Nc3ccc(F)cc3C2c2ccccc2)cc1[N+](=O)[O-] (configuration not stated)	n	n	n	n	n	x
CC(C)NC(=O)Nc1ccc2c(c1)C(=O)N([C@H](C)CO)C[C@H](C)[C@H](CN(C)S(=O)(=O)c1ccccc1)O2	x	x	n	x	x	x
CO[C@H]1CN(C)C(=O)c2cc(NC(=O)NC3CCCCC3)ccc2OC[C@H](C)N(CC2CC2)C[C@@H]1C	x	x	57.0	x	x	n
COC(=O)c1cc(NC(=O)c2c(-c3c(Cl)cccc3Cl)noc2C)ccc1N1CCOCC1	n	n	n	n	n	x
FC(F)(F)c1cnc(-c2cnc(-c3ccccn3)nc2)c(Cl)c1	n	n	55.2	n	n	n
COc1ccc(S(=O)(=O)N(C)C[C@@H]2OCCCC[C@H](C)Oc3ccc(N(C)C)cc3C(=O)N([C@H](C)CO)C[C@@H]2C)cc1	x	x	n	x	x	x
CCOc1cc(/C=C2\SC(=N)N(c3nccs3)C2=O)ccc1OCCN1CCOCC1	n	n	50.6	n	n	69.6µM
N=C1/C(=C\c2ccc(-c3cc(Cl)cc(Cl)c3)o2)C(=O)N=C2SC=C(c3ccccc3)N12	n	n	n	n	n	x
O=C(NCC[C@H]1CC[C@@H](NC(=O)c2cccnc2)[C@H](CO)O1)Nc1ccc(C(F)(F)F)cc1	x	x	n	x	x	x
COc1ccc(/C=N/Nc2nnc(-c3ncc[nH]3)c3ccccc23)cc1	n	x	n	n	n	x
O=S(=O)(c1ccccc1)c1nc(-c2ccco2)oc1Nc1ccccc1	n	n	+	n	n	61.8µM
CO[C@@H]1CN(C)C(=O)c2ccc(NS(=O)(=O)c3cccc(F)c3)cc2OC[C@H](C)NC[C@H]1C	x	x	n	x	x	x
C[C@@H]1CN([C@H](C)CO)C(=O)c2cccc(NC(=O)NC3CCCCC3)c2O[C@H]1CN(C)S(C)(=O)=O	x	x	n	x	x	x
C[C@H]1CN([C@@H](C)CO)C(=O)c2cc(C#Cc3ccccn3)cnc2O[C@@H]1CN(C)Cc1ccccc1	n	n	+	n	n	n
S=C1NC2=C(CCCC2=C2SCCCS2)C(c2ccccc2)N1 (configuration not stated)	n	n	n	n	n	x
